In PubChem BioAssay one finds composite z-score and z-score data, which are given here for 17 molecules.

Molecules are shown by their SMILES. Active and inactive are the calls of the source. Unless noted, how the calls were made is not given here.

The subject of assay [1] is XIP peptide (Xip251-270) binding. Kind of assay: XIP fragment 251-270 binding compounds – biochemical, small-molecule microarray, fluorescence 635/667 nm, 0.1 µg/mL protein, primary screen (AID 1182). Conditions: fluorescent protein binding, 635 nm, higher = more signal, called active from +8 up or from −8 down.
The subject of assay [2] is XIP peptide (Xip251-270). Kind of assay: compounds binding XIP fragment 251-270 – biochemical, small-molecule microarray, fluorescence 635/667 nm, 0.5 µg/mL protein, primary screen (AID 1183). The conditions noted are these: fluorescence 635 nm, higher = more signal.
Assay [3] can be described thus: blood-stage malaria parasite viability loss – strain 3D7, DAPI fluorescence, 100 nL, primary screen (AID 1184).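 Further: parasites grown inside human red blood cells in medium with human serum.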 Conditions: P. falciparum 3D7 growth, 3 d, higher = more signal.
Assay [4] addresses Homeobox protein Hox-A13 (Mus musculus) (UniProt Q62424). Kind of assay: disruptors of Hoxa13 oligonucleotide interaction – biochemical, fluorescence polarization, labeled oligonucleotide, primary screen (AID 1185). Conditions: Hoxa13:DNA binding, 15 min, higher = more signal, called active from +8 up or from −8 down. In general terms: In fluorescence polarisation assays a small probe gives low polarisation when free and higher when bound to something large.

A short description of assay [5]: blockers of DNA damage checkpoint Chk1 activation – imaging, HeLa, hydroxyurea, phospho-Chk1 antibody, percent positive cells, primary screen (AID 1186). Conditions: hydroxyurea-induced phospho-Chk1 immunofluorescence imaging, higher = more signal.
A short description of assay [6]: blockers of DNA damage checkpoint Chk1 activation – imaging, HeLa, hydroxyurea, phospho-Chk1 nuclear intensity, primary screen (AID 1187). The conditions noted are these: hydroxyurea-induced phospho-Chk1 immunofluorescence imaging, higher = more signal.

Homeobox protein Hox-A13 (Mus musculus), sequence (Q62424 whole entry, looked up): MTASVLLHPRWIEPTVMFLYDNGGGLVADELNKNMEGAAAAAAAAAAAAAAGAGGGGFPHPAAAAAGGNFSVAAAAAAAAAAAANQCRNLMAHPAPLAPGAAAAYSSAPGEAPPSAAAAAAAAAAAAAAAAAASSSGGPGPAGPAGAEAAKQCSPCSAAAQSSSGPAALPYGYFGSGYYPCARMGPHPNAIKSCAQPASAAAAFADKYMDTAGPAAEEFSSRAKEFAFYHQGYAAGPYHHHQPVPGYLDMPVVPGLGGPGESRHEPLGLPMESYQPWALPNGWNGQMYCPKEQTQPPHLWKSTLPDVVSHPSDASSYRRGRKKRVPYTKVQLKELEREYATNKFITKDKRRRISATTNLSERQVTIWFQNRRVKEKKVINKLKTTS

For the molecule `CN(C)CCCC[C@@H]1NC(=O)[C@H]2C[C@@H](C(=O)O)[C@@H](c3cccc(OCCO)c3)N2C1=O`, the composite z-score in assay [1] was 0.432 (inactive); in assay [2], 0.288. Moreover, the z-score in assay [3] is -0.133; in assay [4], -1.71 (inactive); in assay [5], -0.791 (inactive); in assay [6], -0.55 (inactive).
`CC(C)(C)OC(=O)CC[C@]1(C(N)=O)N=C(c2ccc(OCCCO)cc2)O[C@H]1c1ccccc1CN=[N+]=[N-]`: the results for the composite z-score in assay [1] and in assay [2] were -0.226 (inactive) and 0.819, respectively. Besides, the z-score in assay [3] is -0.176; in assay [4], -4.12 (inactive); in assay [5], -0.198 (inactive); in assay [6], 0.0796 (inactive).
On to `CC(C)C[C@@H]1NC(=O)C([C@@H](C)OCc2ccccc2)NC(=O)[C@@]23C(=O)N[C@@H](Cc4ccccc4)C2[C@H](C)[C@@]2(C)O[C@H]2C3/C=C/CC/C=C/CNC1=O` (some centres not stated), for which the composite z-score in assay [1] was -0.0755 (inactive); in assay [2], 0.677. Also, the z-score in assay [3] is -3.08; in assay [4], -6.51 (inactive); in assay [5] it was -0.799 (inactive); in assay [6], -0.574 (inactive).
For `C=C(COC)C(=O)CC[C@@H](OC(=O)c1cccnc1)c1cccc(OCCO)c1`, the composite z-score in assay [1] was -0.209 (inactive); in assay [2], 0.617. Besides, the z-score was -2.53 in assay [3], -4.51 (inactive) in assay [4], -0.494 (inactive) in assay [5] and 2.22 (inactive) in assay [6].
As for `C=C(CCCC)C(=O)CC[C@H](OC(C)=O)c1ccccc1OCCO`, the composite z-score in assay [1] is 0.551 (inactive); in assay [2], 0.439. The z-score in assay [3] is -2.52; in assay [4], -5.49 (inactive); in assay [5] it was -0.384 (inactive); in assay [6], 0.126 (inactive).
Turning to `COCCCN1C(=O)[C@@]2(Cc3ccccc31)c1ccccc1C(=O)N(Cc1ccccc1OC)[C@H]2c1ccc(CO)cc1`, the values for the composite z-score in assay [1] and in assay [2] were -0.184 (inactive) and 0.0806, respectively. Moreover, the z-score in assay [3] is 0.861; in assay [4], -2.34 (inactive); in assay [5], 0.177 (inactive); in assay [6], 0.217 (inactive).
`COC(=O)[C@@]1(Cc2ccc(OC)cc2)[C@H]2c3cc(C(=O)N(C)C)n(Cc4ccsc4Br)c3C[C@H]2CN1C(=O)c1ccccc1`: the results for the composite z-score in assay [1] and in assay [2] were 0.197 (inactive) and 0.793, respectively. In addition, the z-score is -1.02 in assay [3], -1.15 (inactive) in assay [4], 0.0352 (inactive) in assay [5] and 0.984 (inactive) in assay [6].
As for `COc1cccc(C[C@H]2C[C@@H](CO[Si](C(C)C)(C(C)C)C(C)C)N3C(=O)[C@@]4(C(C)=O)O[C@@]23[C@@H]2C(=O)N(C)C(=O)[C@@H]24)c1`, the composite z-score is 0.234 (inactive) in assay [1] and 0.61 in assay [2]. The z-score is -1.75 in assay [3], -3.39 (inactive) in assay [4], -0.365 (inactive) in assay [5] and -0.482 (inactive) in assay [6].
`CC(C)C(=C=CC[C@@H](O)c1ccccc1OCCO)C[C@@H](O)c1cc(Cl)cc(Cl)c1O`: the composite z-score is 1.25 (inactive) in assay [1] and 0.748 in assay [2]. Further, the z-score in assay [3] was -1.39; in assay [4], -3.09 (inactive); in assay [5] it was -0.059 (inactive); in assay [6], 0.189 (inactive).
As for `C=CCNC(=O)[C@@H]1[C@H]2C(=O)O[C@H](c3ccccc3)[C@H](c3ccccc3)N2[C@H](c2ccc(O)cc2)[C@@]12C(=O)Nc1ccc(C#CC3(O)CCCCCC3)cc12`, the composite z-score in assay [1] was 0.237 (inactive); in assay [2] it was -0.251. Further, the z-score in assay [3] was 0.516; in assay [4], -3.49 (inactive); in assay [5], -0.326 (inactive); in assay [6], -0.0283 (inactive).
`COCC(=C=CC[C@@H](O)c1ccc(OCCO)cc1)C[C@@H](O)COCc1ccccc1`: the composite z-score in assay [1] was 0.705 (inactive); in assay [2] it was 0.181. Moreover, the z-score in assay [3] is -2.96; in assay [4], -4.15 (inactive); in assay [5], -0.252 (inactive); in assay [6], 0.483 (inactive).
Take `COC(=O)[C@@]1(Cc2ccc(OC)cc2)[C@@H]2[C@@H](CC(=O)[C@H]2CC(=O)C(=O)N2CCCC2)CN1C(=O)c1ccccc1`: the composite z-score is 0.506 (inactive) in assay [1] and 0.807 in assay [2]. For the same molecule, the z-score in assay [3] was -0.937; in assay [4] it was -2.95 (inactive); in assay [5], -0.961 (inactive); in assay [6], -1.03 (inactive).
With `C=C(/C(=C/C[C@@H](OC(C)=O)c1ccccc1OCCO)c1cc(C(=O)OC)ccc1OC)C(C)C`, the figures for the composite z-score in assay [1] and in assay [2] were 0.988 (inactive) and 0.839, respectively. In addition, the z-score in assay [3] was -2.8; in assay [4], -4.71 (inactive); in assay [5], 0.689 (inactive); in assay [6], 0.766 (inactive).
For `CCCCC(=C=CC[C@@H](O)c1cccc(OCCO)c1)CCO`, the composite z-score was -0.0509 (inactive) in assay [1] and 0.106 in assay [2]. Also, the z-score in assay [3] is -0.0161; in assay [4], -2.25 (inactive); in assay [5], -0.875 (inactive); in assay [6], -0.341 (inactive).
On to `C=CCNC(=O)[C@H]1[C@@H]2C(=O)O[C@@H](c3ccccc3)[C@@H](c3ccccc3)N2[C@@H](c2ccccc2OCCO)[C@]12C(=O)N(C(=O)OCCOC)c1ccccc12`, for which the composite z-score in assay [1] is 0.346 (inactive); in assay [2] it was 0.814. Moreover, the z-score is -1.68 in assay [3], -4.77 (inactive) in assay [4], 0.0539 (inactive) in assay [5] and 0.109 (inactive) in assay [6].
As to `C=CC[C@@]12N=C(c3ccc(OCCCO)cc3)O[C@@H]1c1ccccc1N(Cc1ccccc1)C2=O`, the composite z-score was 0.799 (inactive) in assay [1] and 0.797 in assay [2]. Moreover, the z-score was -2.42 in assay [3], -2.23 (inactive) in assay [4], 0.0198 (inactive) in assay [5] and 0.552 (inactive) in assay [6].
For `COc1ccc(CCNC(=O)[C@@]2(C)c3ccccc3C(=O)N(Cc3cc(C(F)(F)F)cc(C(F)(F)F)c3)[C@H]2c2ccc(CO)cc2)cc1`, the values for the composite z-score in assay [1] and in assay [2] were 0.517 (inactive) and 0.702, respectively. Also, the z-score in assay [3] is -1.88; in assay [4], -2.88 (inactive); in assay [5] it was -0.0741 (inactive); in assay [6] it was 0.364 (inactive).
